Laboratory results taken from PubChem BioAssay (NCATS).
Results filed as inconclusive are left out. Entries that show only a call come without a potency. Active and inactive are the calls of the source. The call rests on the fitted dose curve; in most records, active means well fitted curve in the direction sought with a large enough effect; inconclusive means small, poorly fitted or top-dose-only effect, or another doubt; inactive means no such curve, though single readings can be large; an effect the other way counts as inactive or inconclusive.

Key:
[1] = biological target: Glutathione peroxidase 1 (Homo sapiens) (UniProt P07203); assay: Primary qHTS Assay for Inhibitors of Recombinant Selenoprotein Glutathione Peroxidase 1 (GPX1) (AID 1845191); conditions: recombinant GPX1, GR-coupled NADPH fluorescence, 15 min; series mostly up to 48.8 µM; further: nearly all actives have a fitted effect of over 65% in size
Method in brief: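 GR-coupled assay: compounds preincubated 30 min at room temperature with GPX1, then reaction started with CHP; final 10 nM GPX1, 1 mM GSH, 0.5 mM CHP, 0.5 mM NADPH, 100 nM GR, 0.01% BSA, pH 7.5 Tris buffer. NADPH fluorescence (340/450 nm) read at 0 and 15 min.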

[2] = biological target: Luciferin 4-monooxygenase (Photinus pyralis) (UniProt P08659); assay: Primary firefly luciferase (FLuc) qHTS assay for identification of artifact compounds. (AID 1845220); conditions: purified firefly luciferase, luminescence, 5 min; series mostly up to 54.1 µM; further: nearly all actives have a fitted effect of over 60% in size
Method in brief: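 Enzymatic FLuc inhibition assay: compounds pre-exposed to luciferin/ATP (10 uM each) for 15 min, then purified P. pyralis enzyme at 10 nM added. Read-out: luminescence at 5 min.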

[3] = Primary fluorescence-based thiol-reactive (MSTI) qHTS assay for identification of artifact compounds. (AID 1845221); conditions: MSTI thiol-reactivity probe, 1 h; series mostly up to 53.8 µM; further: nearly all actives have a fitted effect of over 65% in size; further: potency means the concentration at half of the fitted maximal effect
Method in brief: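 In PBS pH 7.4 with 2% DMSO, each compound met 4 uM MSTI for one hour at ambient temperature, shielded from light, before fluorescence detection.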

[4] = test system: Nanoluciferase (engineered Oplophorus gracilirostris luciferase); assay: Primary Nanoluciferase (NLuc) qHTS assay for identification of artifact compounds. (AID 1845222); conditions: NLuc-conditioned medium, Nano-Glo luminescence, 5 min; series mostly up to 54.1 µM; further: potency means the concentration at half of the fitted maximal effect
Method in brief: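 S16 cell supernatant NLuc, 1:55; cpds qHTS; 15 min RT dark; Nano-Glo substrate 1:100, 5 min; luminescence; Hill fit of % inhibition.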

[5] = Primary redox qHTS assay for identification of artifact compounds. (AID 1845223); conditions: Amplex Red/HRP redox cycling with DTT, fluorescence; series mostly up to 53.8 µM
Method in brief: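 Amplex Red (25 uM) and HRP (250 mU/mL) in HBSS, with compounds for 15 min, then 250 uM DTT for 30 min, room temperature, dark. Fluorescence 525/598 nm read; normalized to DMSO and 10 uM DA3003; Hill fit.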

Sequence of Glutathione peroxidase 1 (Homo sapiens) (P07203 whole entry, looked up): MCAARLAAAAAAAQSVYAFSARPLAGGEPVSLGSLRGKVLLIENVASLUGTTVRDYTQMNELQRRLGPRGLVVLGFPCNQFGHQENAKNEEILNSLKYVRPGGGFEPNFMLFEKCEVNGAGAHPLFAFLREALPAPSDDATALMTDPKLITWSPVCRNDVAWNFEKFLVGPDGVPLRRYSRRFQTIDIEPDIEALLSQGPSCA

Q: Which results are given for `C#C[C@]1(O)CC[C@H]2[C@@H]3CCC4=C/C(=N/O)CC[C@@H]4[C@H]3CC[C@@]21CC`?
A: Potency [1]: inactive; Potency [2]: inactive; Potency [3]: inactive; Potency [4]: inactive; Potency [5]: inactive

Q: With `NC(=O)c1cccc(-c2cc(O)cc(OC(=O)NC3CCCCC3)c2)c1` as the molecule, how does the Potency [1] read?
A: inactive

Q: What about the Potency [2] of the same molecule?
A: inactive

Q: And the Potency [3]?
A: inactive

Q: What about the Potency [4] of the same molecule?
A: inactive

Q: And the Potency [5]?
A: inactive

Q: For `CCOc1nc2cccc(C(=O)O)c2n1Cc1ccc(-c2ccccc2-c2noc(=O)[nH]2)cc1`, which Potency [1] is on record?
A: inactive

Q: What about the Potency [2] of the same molecule?
A: inactive

Q: What about the Potency [3] of the same molecule?
A: inactive

Q: And the Potency [4]?
A: 21.3 µM (active)

Q: What about the Potency [5] of the same molecule?
A: inactive

Q: Which Potency [1] does the source give for `CC(=O)OCC(=O)O[C@@H]1[C@H]2[C@@H](OC(=O)c3ccccc3)[C@@H](C)C[C@]2(O)[C@H](OC(C)=O)C2(C)[C@H]3CC(C)(C)C(=O)[C@@H]3CC1(OC(C)=O)[C@@H]2OC(C)=O` (some centres not stated) here?
A: inactive

Q: And the Potency [2]?
A: inactive

Q: And the Potency [3]?
A: inactive

Q: And the Potency [4]?
A: inactive

Q: What about the Potency [5] of the same molecule?
A: inactive

Q: For `CNc1nc(Nc2cnn([C@H]3CCN(C4COC4)C[C@@H]3F)c2Cl)ncc1C(F)(F)F`, which Potency [1] is on record?
A: inactive

Q: What about the Potency [2] of the same molecule?
A: inactive

Q: What about the Potency [3] of the same molecule?
A: inactive

Q: What about the Potency [4] of the same molecule?
A: inactive

Q: And the Potency [5]?
A: inactive

Q: Which results are given for `C[C@]12CC[C@@H]3c4ccc(O[C@@H]5O[C@H](C(=O)O)[C@@H](O)[C@H](O)[C@H]5O)cc4CC[C@H]3[C@@H]1CCC2=O`?
A: Potency [1]: inactive; Potency [2]: inactive; Potency [3]: inactive; Potency [5]: inactive

Q: What does the source list for `OC1COC(OCC2OC(OCCc3ccccc3)C(O)C(O)C2O)C(O)C1O` (configuration not stated)?
A: Potency [1]: inactive; Potency [2]: inactive; Potency [3]: 4.12 µM (active); Potency [4]: inactive; Potency [5]: inactive

Q: Which Potency [1] does the source give for `O=C(O)CCc1cccc(O[C@@H]2O[C@H](CO)[C@@H](O)[C@H](O)[C@H]2O)c1O` here?
A: inactive

Q: And the Potency [2]?
A: inactive

Q: And the Potency [4]?
A: inactive

Q: And the Potency [5]?
A: inactive

Q: For `CC(C)[C@@H](C)/C=C/[C@@H](C)[C@H]1CC[C@H]2C3=CC=C4C[C@@H](O)CC[C@]4(C)[C@H]3CC[C@]12C`, which Potency [1] is on record?
A: inactive

Q: And the Potency [2]?
A: inactive

Q: And the Potency [3]?
A: inactive

Q: And the Potency [4]?
A: inactive

Q: And the Potency [5]?
A: inactive

Q: For `CC(=O)OC[C@]1(O)[C@H]2[C@H](OC(=O)CC(C)C)OC=C(CO[C@@H]3O[C@H](CO)[C@@H](O)[C@H](O)[C@H]3O)[C@H]2C[C@@H]1O`, which Potency [1] is on record?
A: inactive

Q: What about the Potency [2] of the same molecule?
A: inactive

Q: And the Potency [4]?
A: inactive

Q: And the Potency [5]?
A: inactive
